In publication PMC7862700, “An all-to-all approach to the identification of sequence-specific readers for epigenetic DNA modifications on cytosine” one finds binding signal data, which are given here for one sequence.

What all share (assay): DAPPL (digital affinity profiling via proximity ligation, sequencing); 10 mM Tris-HCl pH 7.5, 50 mM NaCl, 1 mM DTT, 4% glycerol, room temperature, 30 min; GST-TFs on glutathione beads, 16-mer random dsDNA library, 0.1% formaldehyde crosslink after washing; high values mean tight binding
One assay deals with T1, FLI1 (Homo sapiens, UniProt Q01543 1-452).
T1 sequence: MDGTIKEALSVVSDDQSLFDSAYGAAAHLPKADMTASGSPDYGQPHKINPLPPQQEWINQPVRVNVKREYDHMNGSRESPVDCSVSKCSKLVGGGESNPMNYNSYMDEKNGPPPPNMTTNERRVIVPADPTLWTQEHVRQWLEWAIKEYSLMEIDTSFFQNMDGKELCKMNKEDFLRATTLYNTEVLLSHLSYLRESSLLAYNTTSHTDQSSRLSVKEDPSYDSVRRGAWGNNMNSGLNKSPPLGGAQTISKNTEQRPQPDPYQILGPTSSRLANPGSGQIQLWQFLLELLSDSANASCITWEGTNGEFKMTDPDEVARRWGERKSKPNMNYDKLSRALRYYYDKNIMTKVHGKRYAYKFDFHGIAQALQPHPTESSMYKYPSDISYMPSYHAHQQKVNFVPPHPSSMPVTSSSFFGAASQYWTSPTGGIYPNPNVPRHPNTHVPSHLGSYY
Conditions: protein: recombinant; tags: N-terminal GST; dsDNA, one strand shown. In short, it runs like this: (§1)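 In yeast, human transcription factors were expressed with a GST fusion, then pulled down on glutathione beads and given DNA barcodes. Pooled with a tag-only sample, they were exposed to 200 nmole of a 16-mer random double-stranded DNA library (Tris/NaCl/DTT/glycerol buffer, room temperature, 30 min), washed, crosslinked with 0.1% formaldehyde, proximity-ligated using BsaI/T4 ligase for 1 h at 37 °C, PCR-amplified and read on an Illumina NextSeq500. Each hexamer's frequency of reads for a factor, divided by the matching frequency for the tag-only sample, gives the binding signal.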

The target in the next assay is T2, ELK1 (Homo sapiens, UniProt P19419 1-428).
T2 sequence: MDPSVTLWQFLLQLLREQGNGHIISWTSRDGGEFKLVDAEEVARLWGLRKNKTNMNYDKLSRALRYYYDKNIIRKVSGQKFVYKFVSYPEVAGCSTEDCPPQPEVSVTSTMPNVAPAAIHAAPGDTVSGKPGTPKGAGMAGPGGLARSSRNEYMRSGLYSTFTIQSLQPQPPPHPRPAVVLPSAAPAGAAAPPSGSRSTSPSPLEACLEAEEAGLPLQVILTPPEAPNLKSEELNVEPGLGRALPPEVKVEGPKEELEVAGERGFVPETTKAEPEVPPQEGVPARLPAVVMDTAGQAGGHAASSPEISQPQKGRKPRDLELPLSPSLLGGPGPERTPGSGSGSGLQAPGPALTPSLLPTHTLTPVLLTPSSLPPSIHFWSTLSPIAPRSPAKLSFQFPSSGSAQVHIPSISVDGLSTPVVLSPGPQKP
Conditions: protein: recombinant; tags: N-terminal GST; dsDNA, one strand shown. A digest of the protocol: as §1

For the next assay, the target named is T3, GABPA (Homo sapiens, UniProt Q06546 1-454).
T3 sequence: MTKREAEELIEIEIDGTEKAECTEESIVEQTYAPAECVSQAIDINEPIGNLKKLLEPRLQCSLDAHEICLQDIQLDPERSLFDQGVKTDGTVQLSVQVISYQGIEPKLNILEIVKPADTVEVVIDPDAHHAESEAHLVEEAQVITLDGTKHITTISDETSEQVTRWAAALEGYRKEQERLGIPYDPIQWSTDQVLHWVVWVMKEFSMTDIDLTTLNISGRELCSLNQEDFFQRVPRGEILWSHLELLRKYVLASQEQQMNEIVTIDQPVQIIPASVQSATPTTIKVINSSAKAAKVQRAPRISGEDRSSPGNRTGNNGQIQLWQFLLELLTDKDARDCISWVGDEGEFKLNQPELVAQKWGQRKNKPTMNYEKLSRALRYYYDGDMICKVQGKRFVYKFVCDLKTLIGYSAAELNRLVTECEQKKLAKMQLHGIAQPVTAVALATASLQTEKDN
As to conditions: protein: recombinant; tags: N-terminal GST; dsDNA, one strand shown. In short, it runs like this: as §1

In another assay the target is T4, ERG (Homo sapiens, UniProt P11308 1-479).
T4 sequence: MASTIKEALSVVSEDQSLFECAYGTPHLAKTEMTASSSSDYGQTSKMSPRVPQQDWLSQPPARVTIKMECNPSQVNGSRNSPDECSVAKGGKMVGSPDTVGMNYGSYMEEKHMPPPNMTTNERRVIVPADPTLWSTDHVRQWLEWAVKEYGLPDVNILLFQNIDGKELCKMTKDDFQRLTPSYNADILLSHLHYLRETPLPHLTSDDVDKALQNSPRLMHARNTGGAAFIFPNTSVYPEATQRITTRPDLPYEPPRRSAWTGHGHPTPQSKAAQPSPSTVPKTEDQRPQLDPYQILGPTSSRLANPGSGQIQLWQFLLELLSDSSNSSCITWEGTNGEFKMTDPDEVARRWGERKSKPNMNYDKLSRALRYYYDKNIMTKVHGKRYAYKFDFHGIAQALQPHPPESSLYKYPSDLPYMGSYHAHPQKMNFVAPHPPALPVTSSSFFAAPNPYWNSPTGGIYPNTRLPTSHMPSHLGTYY
As to conditions: protein: recombinant; tags: N-terminal GST; dsDNA, one strand shown. A digest of the protocol:
as §1

Another assay has as its target ELF1 (Homo sapiens, UniProt P32519 1-619). Conditions: protein: recombinant; tags: N-terminal GST; dsDNA, one strand shown. In short, it runs like this:
as §1

The target of a further assay is T5, EHF (Homo sapiens, UniProt Q9NZC4 1-300).
T5 sequence: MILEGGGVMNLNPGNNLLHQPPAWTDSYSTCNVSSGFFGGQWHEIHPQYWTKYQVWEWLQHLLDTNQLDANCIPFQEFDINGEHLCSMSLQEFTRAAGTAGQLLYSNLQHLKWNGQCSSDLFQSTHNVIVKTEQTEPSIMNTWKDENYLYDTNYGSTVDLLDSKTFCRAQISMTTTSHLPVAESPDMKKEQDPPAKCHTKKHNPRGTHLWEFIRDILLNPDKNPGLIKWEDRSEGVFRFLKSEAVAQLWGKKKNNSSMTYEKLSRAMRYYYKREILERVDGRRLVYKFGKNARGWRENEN
Conditions: protein: recombinant; tags: N-terminal GST; dsDNA, one strand shown. In short, it runs like this:
as §1

The target of another assay is SPI1 (Homo sapiens, UniProt P17947 1-270). As to conditions: protein: recombinant; tags: N-terminal GST; dsDNA, one strand shown. A digest of the protocol:
as §1

Another assay concerns the target SPIB (Homo sapiens, UniProt Q01892 1-262). As to conditions: protein: recombinant; tags: N-terminal GST; dsDNA, one strand shown. In short, it runs like this:
as §1

The target of another assay is T6, ELK3 (Homo sapiens, UniProt P41970 1-407).
T6 sequence: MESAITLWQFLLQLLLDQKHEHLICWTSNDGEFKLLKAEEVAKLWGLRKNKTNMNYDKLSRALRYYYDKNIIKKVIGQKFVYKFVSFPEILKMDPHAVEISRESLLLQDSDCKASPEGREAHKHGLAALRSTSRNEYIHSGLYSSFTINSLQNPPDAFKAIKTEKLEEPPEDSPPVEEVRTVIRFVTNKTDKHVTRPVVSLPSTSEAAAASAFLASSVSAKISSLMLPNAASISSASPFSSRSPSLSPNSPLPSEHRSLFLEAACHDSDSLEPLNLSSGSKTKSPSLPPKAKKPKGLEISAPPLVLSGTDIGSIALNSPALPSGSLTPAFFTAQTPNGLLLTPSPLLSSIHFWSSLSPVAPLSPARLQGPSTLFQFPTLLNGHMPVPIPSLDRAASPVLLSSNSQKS
As to conditions: protein: recombinant; tags: N-terminal GST; dsDNA, one strand shown. A digest of the protocol:
as §1

The target in the next assay is T7, FEV (Homo sapiens, UniProt Q99581 1-238).
T7 sequence: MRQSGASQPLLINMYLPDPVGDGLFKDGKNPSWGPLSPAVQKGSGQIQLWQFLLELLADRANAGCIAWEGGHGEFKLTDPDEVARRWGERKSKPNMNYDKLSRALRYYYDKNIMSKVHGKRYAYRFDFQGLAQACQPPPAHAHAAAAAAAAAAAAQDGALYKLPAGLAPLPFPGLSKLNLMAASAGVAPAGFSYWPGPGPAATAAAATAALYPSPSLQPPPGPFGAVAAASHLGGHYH
As to conditions: protein: recombinant; tags: N-terminal GST; dsDNA, one strand shown. In short, it runs like this: as §1

A further assay concerns the target ETV5 (Homo sapiens, UniProt P41161 1-510). As to conditions: protein: recombinant; tags: N-terminal GST; dsDNA, one strand shown. In short, it runs like this: as §1
A further assay addresses HSF1 (Homo sapiens, UniProt Q00613 1-529). Conditions: protein: recombinant; tags: N-terminal GST; chain copies: 3; dsDNA, one strand shown. A digest of the protocol: as §1
For a further assay, the target named is T8, SPIC (Homo sapiens, UniProt Q8N5J4 1-248).
T8 sequence: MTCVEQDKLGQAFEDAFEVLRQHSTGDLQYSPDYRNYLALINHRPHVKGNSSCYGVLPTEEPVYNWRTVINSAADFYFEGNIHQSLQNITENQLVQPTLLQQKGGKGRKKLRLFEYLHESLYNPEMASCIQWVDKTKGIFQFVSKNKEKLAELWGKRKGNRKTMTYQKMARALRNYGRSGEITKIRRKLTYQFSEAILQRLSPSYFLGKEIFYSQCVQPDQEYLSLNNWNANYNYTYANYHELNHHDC
Conditions: protein: recombinant; tags: N-terminal GST; dsDNA, one strand shown. A digest of the protocol:
as §1

The target in another assay is ELF4 (Homo sapiens, UniProt Q99607 1-663). As to conditions: protein: recombinant; tags: N-terminal GST; dsDNA, one strand shown. In short, it runs like this:
as §1

Another assay addresses T9, ELK4 (Homo sapiens, UniProt P28324-2 1-405).
T9 sequence: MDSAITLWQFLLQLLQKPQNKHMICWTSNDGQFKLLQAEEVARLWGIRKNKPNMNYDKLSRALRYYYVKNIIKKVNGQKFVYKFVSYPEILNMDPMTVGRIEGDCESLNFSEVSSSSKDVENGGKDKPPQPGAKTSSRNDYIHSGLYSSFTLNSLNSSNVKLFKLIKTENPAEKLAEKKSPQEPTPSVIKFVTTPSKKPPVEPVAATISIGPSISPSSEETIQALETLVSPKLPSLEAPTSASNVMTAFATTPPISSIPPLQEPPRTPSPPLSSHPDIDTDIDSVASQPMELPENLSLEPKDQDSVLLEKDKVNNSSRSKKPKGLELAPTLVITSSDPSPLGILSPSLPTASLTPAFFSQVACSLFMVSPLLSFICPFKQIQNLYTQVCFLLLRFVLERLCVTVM
As to conditions: protein: recombinant; tags: N-terminal GST; dsDNA, one strand shown. In short, it runs like this:
as §1

The target in another assay is T10, ETV2 (Homo sapiens, UniProt O00321 1-342).
T10 sequence: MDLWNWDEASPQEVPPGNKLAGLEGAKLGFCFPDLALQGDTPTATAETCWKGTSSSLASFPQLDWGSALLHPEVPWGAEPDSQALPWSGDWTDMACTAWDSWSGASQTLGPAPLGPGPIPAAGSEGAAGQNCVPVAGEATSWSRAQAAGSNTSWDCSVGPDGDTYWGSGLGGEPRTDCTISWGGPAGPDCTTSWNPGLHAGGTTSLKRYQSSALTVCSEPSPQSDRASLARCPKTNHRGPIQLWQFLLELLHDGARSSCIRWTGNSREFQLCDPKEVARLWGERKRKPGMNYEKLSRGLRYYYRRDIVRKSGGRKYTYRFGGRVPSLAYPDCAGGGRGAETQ
As to conditions: protein: recombinant; tags: N-terminal GST; dsDNA, one strand shown. A digest of the protocol:
as §1

A further assay addresses T11, ELF3 (Homo sapiens, UniProt P78545 1-371).
T11 sequence: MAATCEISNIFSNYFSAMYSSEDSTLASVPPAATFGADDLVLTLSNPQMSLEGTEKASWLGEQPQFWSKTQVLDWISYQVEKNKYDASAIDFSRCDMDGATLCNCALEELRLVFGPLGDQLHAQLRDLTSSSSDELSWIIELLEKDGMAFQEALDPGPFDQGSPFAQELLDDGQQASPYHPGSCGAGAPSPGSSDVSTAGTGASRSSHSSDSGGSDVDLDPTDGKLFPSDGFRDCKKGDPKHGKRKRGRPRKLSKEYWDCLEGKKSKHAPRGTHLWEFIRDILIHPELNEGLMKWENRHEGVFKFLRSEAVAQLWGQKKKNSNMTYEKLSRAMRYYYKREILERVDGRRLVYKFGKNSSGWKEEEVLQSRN
Conditions: protein: recombinant; tags: N-terminal GST; dsDNA, one strand shown. A digest of the protocol:
as §1

A further assay deals with CRX (Homo sapiens, UniProt O43186 1-299). Conditions: protein: recombinant; tags: N-terminal GST; dsDNA, one strand shown. A digest of the protocol:
as §1

The next assay concerns the target ETV1 (Homo sapiens, UniProt P50549 1-477). Conditions: protein: recombinant; tags: N-terminal GST; dsDNA, one strand shown. A digest of the protocol: as §1

Sequence of ETV1 (P50549 whole entry): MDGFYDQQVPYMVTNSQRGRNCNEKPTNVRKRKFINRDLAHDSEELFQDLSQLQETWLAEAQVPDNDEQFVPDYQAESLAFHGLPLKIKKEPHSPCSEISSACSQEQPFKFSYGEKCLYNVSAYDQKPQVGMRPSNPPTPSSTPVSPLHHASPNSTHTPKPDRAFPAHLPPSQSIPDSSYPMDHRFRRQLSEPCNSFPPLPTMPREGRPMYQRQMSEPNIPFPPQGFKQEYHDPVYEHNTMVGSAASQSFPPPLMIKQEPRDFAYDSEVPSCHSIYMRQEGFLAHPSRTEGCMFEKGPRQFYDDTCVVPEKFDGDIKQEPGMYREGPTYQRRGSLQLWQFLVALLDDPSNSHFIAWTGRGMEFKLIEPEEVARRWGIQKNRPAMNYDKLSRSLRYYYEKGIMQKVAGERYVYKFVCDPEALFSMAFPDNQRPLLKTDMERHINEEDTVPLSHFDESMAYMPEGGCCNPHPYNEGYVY
Sequence of HSF1 (Q00613 whole entry): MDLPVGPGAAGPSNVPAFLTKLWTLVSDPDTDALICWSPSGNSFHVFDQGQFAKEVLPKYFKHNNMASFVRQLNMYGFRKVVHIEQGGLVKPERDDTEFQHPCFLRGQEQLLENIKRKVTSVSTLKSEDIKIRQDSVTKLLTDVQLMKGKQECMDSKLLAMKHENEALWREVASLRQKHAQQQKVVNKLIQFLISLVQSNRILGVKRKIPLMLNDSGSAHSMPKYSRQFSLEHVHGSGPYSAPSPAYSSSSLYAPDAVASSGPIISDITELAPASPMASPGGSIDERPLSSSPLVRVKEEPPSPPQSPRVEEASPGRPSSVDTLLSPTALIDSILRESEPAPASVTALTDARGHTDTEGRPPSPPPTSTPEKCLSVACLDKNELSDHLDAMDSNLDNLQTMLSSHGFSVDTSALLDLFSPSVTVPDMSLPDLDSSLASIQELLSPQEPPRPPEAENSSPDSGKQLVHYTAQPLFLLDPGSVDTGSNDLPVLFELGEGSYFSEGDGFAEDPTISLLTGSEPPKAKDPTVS
Sequence of CRX (O43186 whole entry): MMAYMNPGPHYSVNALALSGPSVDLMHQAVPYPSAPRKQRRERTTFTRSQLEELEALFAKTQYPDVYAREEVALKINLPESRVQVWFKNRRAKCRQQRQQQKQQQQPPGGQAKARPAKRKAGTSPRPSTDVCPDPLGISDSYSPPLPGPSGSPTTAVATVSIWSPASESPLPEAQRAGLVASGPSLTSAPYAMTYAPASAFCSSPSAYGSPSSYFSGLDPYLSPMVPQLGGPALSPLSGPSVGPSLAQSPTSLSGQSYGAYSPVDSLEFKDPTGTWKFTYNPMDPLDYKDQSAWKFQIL
Sequence of ELF1 (P32519 whole entry): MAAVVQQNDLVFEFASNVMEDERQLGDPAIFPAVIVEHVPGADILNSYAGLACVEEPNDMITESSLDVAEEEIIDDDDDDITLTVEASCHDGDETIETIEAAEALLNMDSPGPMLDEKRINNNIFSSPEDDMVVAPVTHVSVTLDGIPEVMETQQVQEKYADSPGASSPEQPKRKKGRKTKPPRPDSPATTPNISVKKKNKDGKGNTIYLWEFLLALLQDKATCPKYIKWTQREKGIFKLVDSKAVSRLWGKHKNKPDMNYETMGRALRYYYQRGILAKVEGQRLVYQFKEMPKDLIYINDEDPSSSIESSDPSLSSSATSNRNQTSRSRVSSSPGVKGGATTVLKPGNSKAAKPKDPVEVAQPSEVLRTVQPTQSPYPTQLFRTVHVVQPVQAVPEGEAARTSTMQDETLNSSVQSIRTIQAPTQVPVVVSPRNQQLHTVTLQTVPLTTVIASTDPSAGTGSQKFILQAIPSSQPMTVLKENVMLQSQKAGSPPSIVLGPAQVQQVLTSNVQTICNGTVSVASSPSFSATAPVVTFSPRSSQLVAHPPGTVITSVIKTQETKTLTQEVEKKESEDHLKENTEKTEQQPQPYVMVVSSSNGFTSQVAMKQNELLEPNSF
Sequence of SPIB (Q01892 whole entry): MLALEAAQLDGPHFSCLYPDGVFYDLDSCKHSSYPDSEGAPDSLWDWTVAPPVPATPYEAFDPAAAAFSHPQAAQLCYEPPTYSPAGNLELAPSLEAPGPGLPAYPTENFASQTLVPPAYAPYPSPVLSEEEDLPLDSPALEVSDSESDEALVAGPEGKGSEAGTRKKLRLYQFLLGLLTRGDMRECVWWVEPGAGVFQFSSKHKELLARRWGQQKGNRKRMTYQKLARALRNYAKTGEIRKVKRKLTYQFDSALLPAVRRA
Sequence of ELF4 (Q99607 whole entry): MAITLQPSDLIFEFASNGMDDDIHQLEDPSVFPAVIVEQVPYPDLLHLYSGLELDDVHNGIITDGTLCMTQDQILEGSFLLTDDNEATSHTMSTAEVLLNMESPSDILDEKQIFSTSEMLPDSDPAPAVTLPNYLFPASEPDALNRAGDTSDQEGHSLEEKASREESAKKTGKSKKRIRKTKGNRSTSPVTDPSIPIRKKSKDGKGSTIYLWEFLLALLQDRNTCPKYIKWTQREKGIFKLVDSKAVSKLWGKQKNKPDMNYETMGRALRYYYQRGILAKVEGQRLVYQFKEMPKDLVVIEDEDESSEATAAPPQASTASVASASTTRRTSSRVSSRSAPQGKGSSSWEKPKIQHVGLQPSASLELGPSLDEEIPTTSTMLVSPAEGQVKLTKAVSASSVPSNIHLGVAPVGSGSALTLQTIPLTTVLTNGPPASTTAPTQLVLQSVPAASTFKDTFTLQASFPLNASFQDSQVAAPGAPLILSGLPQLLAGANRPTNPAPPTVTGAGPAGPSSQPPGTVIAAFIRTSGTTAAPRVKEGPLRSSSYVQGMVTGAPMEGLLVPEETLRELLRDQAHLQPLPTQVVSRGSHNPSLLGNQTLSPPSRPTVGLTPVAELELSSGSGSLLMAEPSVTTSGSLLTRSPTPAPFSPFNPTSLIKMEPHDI
Sequence of ETV5 (P41161 whole entry): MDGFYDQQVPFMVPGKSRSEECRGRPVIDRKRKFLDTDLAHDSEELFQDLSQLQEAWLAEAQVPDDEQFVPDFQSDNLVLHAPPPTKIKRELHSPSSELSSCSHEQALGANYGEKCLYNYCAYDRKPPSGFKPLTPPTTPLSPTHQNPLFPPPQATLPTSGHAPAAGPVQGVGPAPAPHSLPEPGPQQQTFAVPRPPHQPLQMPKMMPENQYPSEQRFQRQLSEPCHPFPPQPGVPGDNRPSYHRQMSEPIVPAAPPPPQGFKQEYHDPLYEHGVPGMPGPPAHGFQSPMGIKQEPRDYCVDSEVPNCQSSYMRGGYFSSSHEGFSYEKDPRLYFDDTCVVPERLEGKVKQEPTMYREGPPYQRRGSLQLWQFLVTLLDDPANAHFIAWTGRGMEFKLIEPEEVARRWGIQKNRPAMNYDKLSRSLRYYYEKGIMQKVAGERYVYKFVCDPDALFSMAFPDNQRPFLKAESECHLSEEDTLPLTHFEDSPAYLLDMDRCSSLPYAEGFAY

With CTATCC, the binding signal was 1.45 fold enrichment (6-mer frequency, TF over GST control) with FLI1; 1.4 fold enrichment (6-mer frequency, TF over GST control) in the assay with ELK1; 1.29 fold enrichment (6-mer frequency, TF over GST control) with GABPA; 1.34 fold enrichment (6-mer frequency, TF over GST control) with ERG; 1.38 fold enrichment (6-mer frequency, TF over GST control) with ELF1; 1.29 fold enrichment (6-mer frequency, TF over GST control) with EHF. In addition, the binding signal with SPI1 was 1.28 fold enrichment (6-mer frequency, TF over GST control); in the assay with SPIB, 1.4 fold enrichment (6-mer frequency, TF over GST control); in the assay with ELK3 it was 1.48 fold enrichment (6-mer frequency, TF over GST control); with FEV, 1.39 fold enrichment (6-mer frequency, TF over GST control); with ETV5, 1.49 fold enrichment (6-mer frequency, TF over GST control); with HSF1, 1.25 fold enrichment (6-mer frequency, TF over GST control). The binding signal was 1.36 fold enrichment (6-mer frequency, TF over GST control) with SPIC; 1.34 fold enrichment (6-mer frequency, TF over GST control) in the assay with ELF4; 1.56 fold enrichment (6-mer frequency, TF over GST control) in the assay with ELK4; 1.49 fold enrichment (6-mer frequency, TF over GST control) with ETV2; 1.31 fold enrichment (6-mer frequency, TF over GST control) with ELF3; 1.31 fold enrichment (6-mer frequency, TF over GST control) with CRX. The binding signal with ETV1 was 1.36 fold enrichment (6-mer frequency, TF over GST control).
